Pf growth 48h – P. falciparum growth inhibition at 48 hours (one generation). 5.9% of 310,000 active. P. falciparum luciferase growth in erythrocytes, 48 h. Potency, µM (titrated, usually from 28.7 µM), hits mostly inhibitors
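Luciferase-expressing parasites in RBCs, 2% Hct / 0.1% parasitemia final; RPMI 1640 + 0.5% Albumax; 37 C, 5% CO2, one generation; luminescence read-out, lower signal = inhibition.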
Cycloheximide cs – counter-screen hit for Shiga toxin inhibitors, cycloheximide | cell reporter, cycloheximide protein synthesis inhibition counterscreen | max response, % | 12% of 300,000 active | AID 2314; in the data active means max response mostly above about 13%, no sharp cut-off; inactive means mostly below about 14%; further: read at 38.3 µM for the half of the compounds with a filed dose
SARS PLP yeast – inhibitors of SARS-CoV papain-like protease in yeast. S. cerevisiae expressing SARS-CoV PLpro, growth rescue. Potency, µM (highest dose often 32.9 µM), most hits filed as activators. 0.19% of 330,000 active; calls by dose curve; further: nearly all actives have a fitted effect of over 55% in size
Pf growth 96h – inhibits malaria parasite growth, 96 h; P. falciparum luciferase reporter growth, 96 h; Potency, µM (titrated, usually from 28.7 µM), actives largely listed as inhibitors; 6.9% of 320,000 active; AID 504834
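96 h incubation, 37 C, 5% CO2, of luciferase-reporter P. falciparum-infected RBCs (2% hematocrit, 0.05% parasitemia final) with test compounds; endpoint luminescence.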
Shiga toxin inh – blocks Shiga toxin action in Vero cells | Vero cells, Shiga toxin protein synthesis inhibition reporter | inhibition, % at 38.7 µM | 9.2% of 290,000 active | AID 2315; in the data active means inhibition mostly above about 28%, no sharp cut-off; inactive means mostly below about 43%
NS1 function inh – inhibitors of influenza NS1 protein function; Potency, µM (doses to about 46.1 µM); AID 2326; 0.4% of 270,000 active; calls by dose curve; further: actives are rising curves; nearly all actives have a fitted effect of over 50% in size
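A cell-based growth assay was used: compounds that relieve NS1-induced slow growth of budding yeast raise OD600. Assay medium was yeast nitrogen base with ammonium sulphate and -URA supplement, pH 6.0, with 2% galactose.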
Numbers stand for hits; [ ] = dose if it differs, or a comment. Most compounds without a hit are left out; they make up all but 21% or so of the library. Unless noted, the call rests on the fitted dose curve; in most records, active means well fitted inhibition curve with a large enough effect; inconclusive means small, poorly fitted or top-dose-only effect, or another doubt; inactive means no such curve, though single readings can be large or run the other way.

O=C(CSc1nnc(-c2ccccc2F)o1)N1CCCC1 was read as Pf growth 48h inactive, Cycloheximide cs 26.3, SARS PLP yeast inactive, Pf growth 96h inactive, Shiga toxin inh 85.7 and NS1 function inh inactive.
C=CCn1c(C)cc(C(=O)CSc2ccc(NC(C)=O)cc2)c1C was read as Pf growth 48h inactive, Cycloheximide cs 43, SARS PLP yeast inactive, Pf growth 96h inactive, Shiga toxin inh 114 and NS1 function inh inactive.
`CCOc1cccc(/C=C/c2ccc3cccc(O)c3n2)c1OC` gave Pf growth 48h inconclusive, Cycloheximide cs 52, SARS PLP yeast inactive, Pf growth 96h inconclusive, Shiga toxin inh 93 and NS1 function inh inactive.
CC(C)(C)c1ccc(N2C(=O)Cc3c2nc(N)c(C#N)c3N)cc1 was read as Pf growth 48h inactive, Cycloheximide cs 35, SARS PLP yeast inactive, Shiga toxin inh inactive and NS1 function inh inactive.
COC(=O)Cc1c(C)c2ccc(OCC(=O)N3CCCC(C)C3)c(C)c2oc1=O (centres undefined) was read as Pf growth 48h inconclusive, Cycloheximide cs inactive, SARS PLP yeast inactive, Pf growth 96h inactive, Shiga toxin inh inactive and NS1 function inh inactive.
Screening O=C(c1ccc(N2CCN(C(=O)c3ccc(F)c(F)c3)CC2)cc1)c1cccc(F)c1 returned Pf growth 48h inactive, Cycloheximide cs inactive, SARS PLP yeast inactive, Pf growth 96h inconclusive, Shiga toxin inh inactive and NS1 function inh inactive.
`O=C(CC(SCc1ccco1)c1ccc(O)cc1)c1cccs1` (centres undefined) gave Pf growth 48h inactive, Cycloheximide cs 37.2, SARS PLP yeast inactive, Pf growth 96h inactive, Shiga toxin inh 115.3 and NS1 function inh inactive.
`Cc1ccc(C(=O)NN(CCC(=O)NC(C)(C)C)C2=NS(=O)(=O)c3ccccc32)cc1` gave Pf growth 48h inactive, Cycloheximide cs inactive, SARS PLP yeast inactive, Pf growth 96h 5.9µM, Shiga toxin inh inactive and NS1 function inh inactive.
`Cc1ccc(C(=O)/C=C/c2ccc(F)cc2)o1` gave Pf growth 48h inactive, Cycloheximide cs 60, SARS PLP yeast inactive, Pf growth 96h inconclusive, Shiga toxin inh 76 and NS1 function inh inactive.
Screening O=C(COc1ccccc1)N(Cc1cc2ccccc2[nH]c1=O)CC1CCCO1 (centres undefined) returned Pf growth 48h inconclusive, Cycloheximide cs 25, SARS PLP yeast inactive, Pf growth 96h inactive[5.75 µM], Shiga toxin inh inactive and NS1 function inh inactive.
COc1ccccc1N1CCN(C(=O)c2ccccc2N(C)S(=O)(=O)c2ccc(C)cc2)CC1 was read as Pf growth 48h 10µM, Cycloheximide cs inactive, SARS PLP yeast inactive, Pf growth 96h inconclusive, Shiga toxin inh inactive and NS1 function inh inactive.
Screening NC(=O)c1ccccc1OCc1nc2ccccc2s1 returned Pf growth 48h inactive, Cycloheximide cs 33.6, SARS PLP yeast inactive, Pf growth 96h inactive, Shiga toxin inh 97.3 and NS1 function inh inactive.
For O=C(CCS(=O)(=O)c1ccc(Cl)cc1)NCCc1c[nH]c2ccccc12 the results were Pf growth 48h inactive, Cycloheximide cs inactive, SARS PLP yeast inactive, Pf growth 96h inactive and Shiga toxin inh inactive.
Screening CN(Cc1ccco1)C(=O)C1CCCN(c2ncnc3c2nc2n3CCCCC2)C1 (centres undefined) returned Pf growth 48h inactive, Cycloheximide cs inactive, SARS PLP yeast inactive, Pf growth 96h inconclusive, Shiga toxin inh inactive and NS1 function inh inactive.
For CC(C)(S)[C@H](N)C(=O)O the results were NS1 function inh inactive.
Screening CCOC(=O)c1c(NC(=O)C(=O)N/N=C/c2ccccc2O)sc2c1CCCCC2 returned Pf growth 48h 0.66µM, Cycloheximide cs inactive, SARS PLP yeast inconclusive, Pf growth 96h 0.93µM, Shiga toxin inh inactive and NS1 function inh inactive.
CCOCc1nnc(NC(=O)C2CC(=O)N(C3CCCC3)C2)s1 (centres undefined) was read as Pf growth 48h inactive, Cycloheximide cs inactive, SARS PLP yeast inactive, Pf growth 96h inconclusive, Shiga toxin inh inactive and NS1 function inh inactive.
`COc1cc(-c2ccc(NC(=O)CN3CCC(C)CC3)c(OC)c2)ccc1NC(=O)CN1CCC(C)CC1` gave Pf growth 48h inactive, Cycloheximide cs inactive, SARS PLP yeast inactive, Pf growth 96h inactive, Shiga toxin inh inactive and NS1 function inh inactive.
For O=C(Cc1cccs1)NC(Cc1c[nH]c2ccccc12)C(=O)O (centres undefined) the results were Pf growth 48h inactive, Cycloheximide cs inactive, SARS PLP yeast inactive, Pf growth 96h inconclusive, Shiga toxin inh inactive and NS1 function inh inactive.
For CCCCCCCCCCOC(=O)Cn1c(COc2cccc(C)c2)[n+](C)c2ccccc21 the results were Pf growth 48h inconclusive, Cycloheximide cs inactive, SARS PLP yeast inactive, Pf growth 96h 5.2µM and NS1 function inh inactive.
`CCOc1ccc(C(=O)NC(C)CCc2ccccc2)cc1` (centres undefined) gave Pf growth 48h inactive, Cycloheximide cs 28.5, SARS PLP yeast inactive, Pf growth 96h inactive, Shiga toxin inh 28.9 and NS1 function inh inactive.
`Cc1ccc(C(C(=O)NC2CCCC2)N(C(=O)c2csnn2)c2ccccc2)o1` (centres undefined) gave Pf growth 48h inactive, Cycloheximide cs inactive, SARS PLP yeast inactive, Pf growth 96h inconclusive, Shiga toxin inh inactive and NS1 function inh inactive.
Screening CC12CCC(C(=O)N(CSC(=S)N/N=C\c3ccccc3)C1=O)C2(C)C (centres undefined) returned Pf growth 48h inconclusive, Cycloheximide cs inactive, SARS PLP yeast 10µM, Pf growth 96h inconclusive, Shiga toxin inh inactive and NS1 function inh inconclusive.
For Cc1ccc(-n2nc(C)c3c2OC(N)=C(C#N)C3c2ccncc2)cc1 (centres undefined) the results were Pf growth 48h inactive, Cycloheximide cs inactive, SARS PLP yeast inactive, Pf growth 96h 0.52µM, Shiga toxin inh inactive and NS1 function inh inactive.
Screening COc1ccc(Cl)cc1S(=O)(=O)N1CCC(C(=O)NC2CC2)CC1 returned Pf growth 48h inconclusive, Cycloheximide cs inactive, SARS PLP yeast inactive, Pf growth 96h 8.28µM, Shiga toxin inh inactive and NS1 function inh inactive.
Cc1cc(C)c(S(=O)(=O)N2CCCCC2CCNC(=O)C(=O)NCc2cccnc2)c(C)c1 (centres undefined) was read as Pf growth 48h inconclusive, SARS PLP yeast inactive and Pf growth 96h inconclusive.
O=C(NC1CC1)C1CCN(C2CCN(C(=O)Cc3ccc4c(c3)OCO4)CC2)CC1 was read as Pf growth 48h inactive, Cycloheximide cs inactive, SARS PLP yeast inactive, Pf growth 96h 12µM, Shiga toxin inh inactive and NS1 function inh inactive.
`Cc1ccc(-c2csc(NC(=O)c3cccc(S(=O)(=O)N4CCN(C)CC4)c3)n2)cc1` gave Pf growth 48h inactive, Cycloheximide cs inactive, SARS PLP yeast inactive, Pf growth 96h 7.38µM, Shiga toxin inh inactive and NS1 function inh inactive.
For COc1ccc(C2=NO[C@H]3C[C@](C(=O)NC(C)C)(S(=O)(=O)c4ccccc4)C[C@@H]23)cc1 the results were Pf growth 48h inactive, Cycloheximide cs inactive, SARS PLP yeast inactive, Pf growth 96h inactive, Shiga toxin inh inactive and NS1 function inh inactive.
